# TGFb inhibitor = inhibitors of TGF-b signaling | HepG2 CAGA-GFP TGF-b/SMAD3 reporter, GFP fluorescence, 18 h; TGF-beta stimulated, 500 pg/mL final | Potency, µM (top dose mostly 46.1 µM), actives largely listed as inhibitors | actives 1.2% (n = 410,000); further: nearly all actives have a fitted effect of over 65% in size
#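 HEPG2 CAGA-GFP reporter cells (1000/well, DMEM with 1% FBS) received compounds, then recombinant TGF-beta at 500 pg/mL final for 18 hours at 37 degrees C. Per-cell GFP summed per well was normalised to unstimulated and stimulated DMSO controls before curve fitting.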
# IL-1B inflam inh = inhibitors of inflammasome signaling (IL-1 beta secretion). THP-1 LPS/ATP IL-1B secretion, AlphaLISA, 16 h; hits give low values. activity change, % at 57.5 µM. actives 4.7% (n = 360,000). AID 743279; in the data active means activity change below about -50%; inconclusive means mostly about -30% to -49%
#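 Secreted IL-1B measured by AlphaLISA bead assay after 16 h compound exposure of THP-1 cells; compounds (final up to 57.5 uM) added 1 h before LPS (250 ng/mL) and ATP (1.25 mM) stimulation; lower signal means less secretion.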
# DT40 TDP1 no CPT = qHTS for Inhibitors of human tyrosyl-DNA phosphodiesterase 1 (TDP1): qHTS in cells in absence of CPT; Potency, µM (highest dose often 46.2 µM), usual class: inhibitors; DT40 Tdp1-/- hTDP1 cells, no CPT, ATP luminescence, 48 h; AID 686978, 2013; actives 15% (n = 420,000); further: nearly all actives have a fitted effect of over 55% in size
#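 Growth of hTDP1-complemented DT40 Tdp1-knockout cells is measured by ATP luminescence after at least 48 hr compound exposure at 37 °C, with DMSO substituting for the 20 nM CPT used in the parallel screen.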
# HepG2 viability = counter-screen for TGF-b inhibitors: cytotoxicity in HepG2 cells | HepG2 CAGA-GFP viability, ATP luminescence, 18 h | AID 588856 | Potency, µM (doses to about 46.1 µM), hits mostly cytotoxic | actives 0.76% (n = 410,000)
#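 HepG2 CAGA-GFP cells (1000/well, DMEM with 1% FBS) received compound, then TGF-beta at 500 pg/mL final, and were incubated 18 hours at 37 degrees C. Viability was read by CellTiter-Glo luminescence. Media-only wells were set as complete cell-killing and DMSO as no toxicity.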
# S-ASM inh = inhibitors of human secretory acid sphingomyelinase; P17405; placental ASM, HMU-PC fluorogenic substrate, 60 min; AID 504937; actives 0.006% (n = 340,000); Potency, µM (titrated, usually from 57.5 µM), most hits filed as inhibitors
# Target sequence (P17405 47-631 limits assumed): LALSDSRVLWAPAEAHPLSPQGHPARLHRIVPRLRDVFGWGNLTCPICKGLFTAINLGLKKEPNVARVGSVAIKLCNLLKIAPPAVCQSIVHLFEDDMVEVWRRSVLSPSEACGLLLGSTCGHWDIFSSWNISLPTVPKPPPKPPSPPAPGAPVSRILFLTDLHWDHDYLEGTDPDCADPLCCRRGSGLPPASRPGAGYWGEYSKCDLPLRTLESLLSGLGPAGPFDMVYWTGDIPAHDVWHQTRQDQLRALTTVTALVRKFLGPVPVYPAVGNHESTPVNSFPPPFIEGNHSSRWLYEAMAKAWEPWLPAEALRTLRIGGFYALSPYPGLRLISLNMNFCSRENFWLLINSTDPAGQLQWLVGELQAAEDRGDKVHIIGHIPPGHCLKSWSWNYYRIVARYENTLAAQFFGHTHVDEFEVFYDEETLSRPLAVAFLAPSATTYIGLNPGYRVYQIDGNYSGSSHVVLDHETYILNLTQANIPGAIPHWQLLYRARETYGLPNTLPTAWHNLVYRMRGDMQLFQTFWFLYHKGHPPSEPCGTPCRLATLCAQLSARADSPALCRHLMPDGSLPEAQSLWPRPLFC
#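 Human placenta-derived ASM enzyme was preincubated with compound for 10 minutes at room temperature, then given fluorogenic substrate HMU-PC0 (9 uM final) for 60 minutes at 37 °C; a pH 10 stop preceded fluorescence reading at Ex 386/Em 447 nm.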
# DT40 TDP1 CPT = growth inhibition of DT40 Tdp1-/-;hTDP1 cells with camptothecin (screen for TDP1 inhibitors); chicken DT40 Tdp1-/-;hTDP1 cells + 20 nM CPT, ATP luminescence, 48 h; Potency, µM (doses to about 46.2 µM), most hits filed as inhibitors; actives 12% (n = 420,000); further: nearly all actives have a fitted effect of over 55% in size
#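 Chicken DT40 Tdp1-/- cells complemented with human TDP1, 400 cells/well, exposed to compounds plus 20 nM camptothecin for at least 48 h at 37 C; viability read as ATP content by CellTiter-Glo luminescence.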
# Numbers stand for hits; – = inactive; ? = inconclusive; · = no result given; ! = not active in a repeat. Hits are enriched below; roughly 19% of the tested compounds scored in any of these assays. Unless noted, the call rests on the fitted dose curve; in most records, active means well fitted curve in the direction sought with a large enough effect; inconclusive means small, poorly fitted or top-dose-only effect, or another doubt; inactive means no such curve, though single readings can be large; an effect the other way counts as inactive or inconclusive.
SMILES,TGFb inhibitor,IL-1B inflam inh,DT40 TDP1 no CPT,HepG2 viability,S-ASM inh,DT40 TDP1 CPT
CNC(C)C#Cc1ccc2c(=O)c3ccccc3oc2c1 (stereo unspecified),–,–,?,–,–,?
CCC1Nc2cc(Cl)c(S(N)(=O)=O)cc2S(=O)(=O)N1 (stereo unspecified),·,·,–,·,·,–
C[C@@H]1CCCCO[C@@H](CN(C)S(=O)(=O)c2ccc(F)cc2)[C@@H](C)CN([C@H](C)CO)C(=O)c2cc(N(C)C)ccc2O1,–,–,21µM,–,·,?
O=C(Cn1c(NCCCl)nc2ccccc21)c1ccc(Br)cc1,–,–,?,–,–,?
Cc1cccc(-n2c(/C=C/c3c[nH]c4ccccc34)nc3ccccc3c2=O)c1,–,·,2.6µM,–,·,2.6µM
COc1ccc(C(c2nnnn2-c2ccc3c(c2)OCCO3)N2CCC(n3c(=O)[nH]c4ccccc43)CC2)cc1 (stereo unspecified),?,?,16.4µM,–,·,?
COP(=O)(OC)C(NC(=O)/C=C/c1ccccc1)C(Cl)(Cl)Cl (stereo unspecified),–,?,–,–,–,–
FC(F)(F)c1cccc(-n2nnnc2C2(N3CCOCC3)CCCCC2)c1,–,–,?,–,–,?
O=S(=O)(c1cccc2ccccc12)N1Cc2ccccc2-n2nncc2C1,–,–,11.6µM,–,·,23.1µM
NCCc1ccc(O)c(O)c1,–,–,4.6µM,–,–,5.2µM
COCCCOc1ccnc(CS(=O)c2nc3ccccc3[nH]2)c1C (stereo unspecified),–,–,?,–,–,24µM
COC(=O)[C@]1(C)CC[C@@]2(C)CC[C@@]3(C)C4=CCc5c(cc(O)c(O)c5C)[C@]4(C)CC[C@@]3(C)C2C1 (stereo partly specified),·,·,1.8µM,·,·,4.6µM
CCCCCSc1cc(OC)c(CCNC)cc1OC,?,–,16.4µM,10µM,–,16.4µM
COc1ccc(CN2C(=O)NC(=O)/C(=C/c3ccc([N+](=O)[O-])s3)C2=O)cc1,?,–,4.61µM,–,–,10.3µM
Cc1ccc(S(=O)(=O)N[C@@H](CCCCN)C(=O)CCl)cc1,–,–,8.41µM!,–,–,8.41µM!
C/C(=C\[C@@H](N)C(=O)O)CP(=O)(O)O,·,·,–,·,·,–
Cc1ccc(S(=O)(=O)N2CC3CC(C2)c2cccc(=O)n2C3)cc1 (stereo unspecified),–,–,–,–,–,–
C[C@H]1C(=O)O[C@H]2CCN3CC=C(COC(=O)[C@](C)(O)[C@@]1(C)O)C23 (stereo partly specified),·,·,?,·,·,–
Cc1ccc(-c2c(C)n3c4c(=O)n(C)c(=O)n(C)c4nc3n2CCO)cc1,–,·,0.18µM,–,·,0.26µM
COC(=O)C(Cc1ccc(N(CCCl)CCCl)cc1)N=Cc1ccccc1O (stereo unspecified),?,-96.5,0.082µM,–,–,0.116µM
Cc1ncc(CO)c(CN)c1O,·,·,–,·,·,?
O=C(OC1CCN(CCCl)CC1)C(c1ccccc1)c1ccccc1,–,-71,?,–,–,16µM
CCN(CC)S(=O)(=O)c1ccc(NN=C(C#N)C#N)cc1,?,-80.5,?,–,–,?
COc1ccc(NC(=O)N2CCCC3(CCN(C(=O)Oc4ccccc4)CC3)C2)cc1,·,·,–,·,·,–
CCC(=NCCc1c[nH]c2ccccc12)c1c(O)n(C)c(=O)n(C)c1=O,–,?,6.3µM,–,–,4µM
SMILES,TGFb inhibitor,IL-1B inflam inh,DT40 TDP1 no CPT,HepG2 viability,S-ASM inh,DT40 TDP1 CPT
COc1ccc(C(=O)N2CCC3(CC2)OCCO3)cc1,–,–,–,–,–,–
O=S(=O)(c1ccccc1C(F)(F)F)N1CCN(c2ncnc3sccc23)CC1,13µM,-62,8.2µM,–,–,15µM
CCOc1ccc(CN(CCc2ccc3c(c2)OCO3)Cc2ccc(CC)cc2)cc1,–,·,?,–,·,?
Cc1ccc(NC(=O)CN2C(=O)CN=C(c3ccccc3)c3cc(Cl)ccc32)cc1,?,-65.6,?,–,–,?
COc1ccc(-n2c(-c3ccccc3[N+](=O)[O-])nc3ccccc3c2=O)cc1,–,–,15µM,–,–,23µM
CCn1c(CNC(=O)c2ccc3c(c2)OCO3)nnc1SCC(=O)Nc1cc(C)ccc1OC,?,–,–,–,–,?
O=C1CN=C(c2ccc[nH]2)c2cc(Cl)ccc2N1,–,–,0.0326µM,–,–,0.164µM
CC(=O)c1c(C)n(Cc2ccccc2)c2ccc(O)cc12,–,–,18.4µM,–,–,16.4µM

# Compound activity from PubChem.
